High-throughput results (PubChem)
MITF inh: blocks human microphthalmia-associated transcription factor | AlphaScreen MITF homodimerization, bead proximity signal | inhibition, % at 2.6 µM | O75030 | actives 0.91% (n = 650,000); in the data active = inhibition above about 50%
Target sequence (O75030 whole entry, looked up): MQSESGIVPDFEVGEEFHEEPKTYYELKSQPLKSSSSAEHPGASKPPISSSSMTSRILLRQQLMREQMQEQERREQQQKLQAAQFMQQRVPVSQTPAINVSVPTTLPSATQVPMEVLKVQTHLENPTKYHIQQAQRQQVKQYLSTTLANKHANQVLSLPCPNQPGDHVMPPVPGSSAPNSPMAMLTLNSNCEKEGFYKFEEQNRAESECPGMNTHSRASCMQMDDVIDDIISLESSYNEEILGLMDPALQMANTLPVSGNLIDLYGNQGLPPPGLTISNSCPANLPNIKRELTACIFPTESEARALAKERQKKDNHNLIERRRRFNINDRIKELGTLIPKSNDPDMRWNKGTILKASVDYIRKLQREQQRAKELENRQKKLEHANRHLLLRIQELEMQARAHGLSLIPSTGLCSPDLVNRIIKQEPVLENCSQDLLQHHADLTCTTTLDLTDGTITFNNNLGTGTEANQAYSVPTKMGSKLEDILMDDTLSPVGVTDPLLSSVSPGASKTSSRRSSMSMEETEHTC
GPR151 ag: activators of human GPR151; actives 1% (n = 650,000); PathHunter beta-arrestin GPR151 cells, luminescence; activation, % at 11.2 µM; Q8TDV0; in the data active = activation above about 4.9%
TEAD-YAP block: TEAD-YAP interaction inhibition. HEK-TIYL cells, TEAD-Gal4/YAP UAS-luciferase luminescence. inhibition, % at 9.12 µM. actives 1.4% (n = 640,000); in the data active = inhibition above about 32%
FBW7 act: human FBW7 E3 ligase activation, primary screen | normalized activity (activation), % at 26.1 µM | AlphaScreen FBW7–phospho-cyclin E peptide binding, activator screen | actives 0.13% (n = 650,000) | Q969H0 | AID 1259310; in the data active = normalized activity above about 1.9%;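 also: purified mutant Fbw7 with reduced substrate affinity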
A number is an active result; – = inactive. An excerpt weighted towards active compounds, which were near 3.4% of everything screened.

SMILES	MITF inh	GPR151 ag	TEAD-YAP block	FBW7 act
CCOC(=O)c1c(C)[nH]c(C)c1C(=O)COC(=O)c1ccc(O)cc1	–	–	–	–
COc1ccc(-c2cnnc(N/N=C/c3ccc(O)c(OC)c3)n2)cc1	–	–	36	–
O=C(CSCC(=O)Nc1ccc2nc(SCC(=O)NC3CC3)sc2c1)Nc1ccc2ccccc2c1	–	–	–	–
COC(=O)c1cccc(NC(=O)Cn2nnc(-c3ccncc3)n2)c1	–	–	–	–
CCOC(=O)c1ccc(N2NC(=O)/C(=C/c3ccc([N+](=O)[O-])o3)C2=O)cc1	66	–	–	–
Cn1cnnc1SCC(=O)Nc1cccc([N+](=O)[O-])c1	–	–	–	–
O=C1CCCN1c1ccc(S(=O)(=O)Nc2ccc(F)c(Cl)c2)cc1	–	–	46	–
CC1CCCCN1Cc1c(O)ccc2c(-c3ccccc3)cc(=O)oc12 (centres undefined)	–	–	–	–
COc1ccc(-c2cc(=O)oc3c(OC)c(OC)ccc23)cc1	–	–	56	–
Cc1nc(NCCc2ccccc2)cc(-c2cncc(Br)c2)n1	–	–	–	–
CCn1c(C(=O)O)c(CNCCc2ccccc2Cl)c2ccc(C)cc21	–	–	–	–
CCc1ccc(OCC(=O)Nc2cccc(C)n2)c(Br)c1	–	–	–	–
COc1ccccc1N1C(=O)c2ccc(C(=O)Nc3cc([N+](=O)[O-])ccc3O)cc2C1=O	–	–	–	2.1
CCN1C(=O)CC(Sc2ccccc2N)C1=O (centres undefined)	–	–	–	–
O=C(Nc1cccc(Cl)c1N1CCN(CCc2ccccc2)CC1)c1ccc(Br)o1	–	22.8	–	–
CNc1nc(-c2ccc3c(c2)CC(C)N3S(C)(=O)=O)cs1 (centres undefined)	–	–	44	–
CC(=O)C1=C(c2ccc(C3CCCCC3)cc2)N(C(C)=O)n2cnnc2S1	–	–	74	–
COc1ccccc1N1CCN(Cc2cc3c(cc2[N+](=O)[O-])OCO3)CC1	–	–	–	–
Cc1[nH]c2ccc(F)cc2c1CCNS(=O)(=O)c1cc([N+](=O)[O-])ccc1Cl	–	–	61	–
CSc1ccccc1NC(=O)/C=C/c1ccc([N+](=O)[O-])o1	–	–	56	–
CCN(CC)S(=O)(=O)c1ccc(-c2csc(=Nc3ccc(F)cc3)n2CCO)cc1	–	–	46	–
COc1cccc(/C=N/NC(=O)c2cc(-c3ccc(C)cc3)n[nH]2)c1O	62.1	–	79.2	–
COCCCNC(=O)/C(C#N)=C/c1cn(Cc2cccc(F)c2)c2ccccc12	–	–	35	–
CCSc1nnc(C2CCN(CC(=O)Nc3cccc4ccccc34)CC2)n1C	–	–	–	2.8
O=C1CCCN1CCCNc1nc(Nc2ccc3ncccc3c2)nc2c1ncn2-c1ccccc1	–	–	72	–
SMILES	MITF inh	GPR151 ag	TEAD-YAP block	FBW7 act
Cc1cnc(C(=O)N2CCC[C@@H]3CN(CCC(C)C)CC[C@H]32)cn1	–	–	–	–
CCOc1ccc(/C=C/c2nc3ccccc3c(=O)o2)cc1	–	–	83	–
COc1ccc(NC(=O)c2scc3c2CCCC3)cc1	–	–	40	–
CCOc1ccccc1CN1CCN(S(=O)(=O)CC)CC1	–	–	–	–
O=C(Nc1ccc(O)cc1C(=O)O)c1cccc(C(=O)Nc2ccc(O)cc2C(=O)O)c1	–	–	–	–
COc1cc2nc(Nc3ccccc3)nc(Nc3ccccc3)c2cc1OC	–	–	–	–
COC(=O)c1cccc(-n2c(C)cc(/C=C(/C#N)C(=O)NCc3ccco3)c2C)c1	–	–	–	–
NC(=O)c1c(NC(=O)c2nc3ccccc3s2)sc2c1CCCCC2	–	–	61.5	–
Cc1ccc(-n2nc3c(c2NC(=O)c2cc4ccccc4oc2=O)CS(=O)(=O)C3)c(C)c1	–	–	–	–
Cc1cnc(Nc2ccc(-n3ccnc3)cc2)nc1Nc1ccc(N2CCOCC2)cc1	–	–	51	–
O=C(Nc1cc(=O)[nH]c(=O)[nH]1)c1cccc(Br)c1	–	–	44	–
COc1cc(Nc2nccn3c(-c4ccccc4)cnc23)cc(OC)c1OC	–	–	59	–
COc1ccc(CNC(=O)N2CCC(c3nnc(C4CC4)s3)CC2)cc1	–	–	–	3.1
O=C(Nc1ccc(Cc2ccncc2)cc1)C1CCC(N2C(=O)c3ccccc3C2=O)CC1 (centres undefined)	–	–	–	–
N#Cc1ccccc1NC(=O)Cn1ncc(Cl)c(Cl)c1=O	–	–	55.0	–
COc1ccccc1CC(=O)Nc1ccc(C)cc1C	–	–	–	–
O=C1CN(C(=O)c2cc([N+](=O)[O-])ccc2Cl)c2ccccc2N1	–	–	59	–
COc1ccc(CCNc2ncnc3c2nc(-c2ccc(N4CCOCC4)nc2)n3C(C)C)cc1	–	–	59	–
COc1cc(C=O)ccc1OCC(=O)c1ccccc1	–	–	60	–
N#CC1=C(SCC(=O)Nc2cccc(Br)c2)NC(=O)CC1c1cccs1 (centres undefined)	–	–	–	–
CCC(Cc1ccccc1)NS(=O)(=O)c1ccc2c(c1)CCN2C(=O)C1CC1 (centres undefined)	–	–	–	–
COc1cccc(C=O)c1OC(=O)c1cccc(Cl)c1	–	–	–	11.9
O=C1CC(c2ccc(Cl)cc2)CC2=C1C(c1ccc3c(c1)OCO3)Nc1ccccc1N2 (centres undefined)	–	–	–	–
CNC(=O)c1ncccc1Nc1cc(Nc2ccc(C(=O)N(C)C)cc2OC)ncc1C(F)(F)F	–	–	–	–
O=C1C(=O)N(Cc2cccc3ccccc23)c2ccc(Br)cc21	–	–	–	–
SMILES	MITF inh	GPR151 ag	TEAD-YAP block	FBW7 act
COc1cccc(-c2nc(COC(=O)c3[nH]c(C)c(C(C)=O)c3C)cs2)c1	–	–	44	–
COc1ccc(Br)cc1/C=C/C(=O)c1cccc(NC(C)=O)c1	–	–	74.8	–
CCC(=O)N1CCCc2ccc(NS(=O)(=O)c3ccc(Cl)cc3)cc21	–	–	–	–
CCOc1ccc(Nc2nc(-c3ccccn3)cs2)cc1	–	–	–	–
CCOC(=O)c1ccsc1NC(=O)c1ccc(Br)s1	–	–	–	–
CC1CCCCC1NC(=O)CCCc1nnc2n(C)c(=O)c3sccc3n12 (centres undefined)	–	–	–	–
CCc1ccc(OCC(=O)Nc2cc(C)on2)cc1	–	–	–	–
CC(NC(=O)c1cc(-c2ccccc2Cl)nc2ccccc12)c1ccccc1 (centres undefined)	–	–	–	–
COc1cccc(CN2CCC(=O)N(Cc3ccc(F)cc3)CC2)c1	–	–	–	–
O=C(NCC1CCCO1)c1ccc2c(=O)n(CC3CCCO3)c(SCC(=O)N3CCN(c4ccccc4)CC3)nc2c1 (centres undefined)	–	–	32	–
CC(=O)N(C1=C(N(C)C)C(=O)c2ccccc2C1=O)c1cccc(F)c1	–	–	95.0	–
O=C(Nc1nc2ccccc2s1)c1cccc(Cl)c1Cl	–	–	–	–
Cc1ccc(C(Nc2ccccn2)c2ccc3cccnc3c2O)s1 (centres undefined)	–	–	81	–
